According to PubChem BioAssay (NCATS):
Several values for one entry are separate records, joined by “and”; a condition that tells them apart may be missing. Identical values can stand only once. Inconclusive results are not listed. Activity calls are given as the source filed them. Calls follow the shape of the dose curve; as a rule, active = well fitted inhibition curve with a large enough effect; inconclusive = small, poorly fitted or top-dose-only effect; inactive = no such curve, though single readings can be large or run the other way.

Experiment: Primary qHTS for inhibitors of nuclear receptor binding SET domain protein 2 (NSD2) in an RCH-ACV wild type WT cells (2C) (AID 1645877); also: nearly all actives have a fitted effect of over 70% in size
Details: RCH-ACV (leukaemia line) NSD2 WT (2C) viability, CellTiter-Glo, 72 h; series mostly up to 44.9 µM; activity change, negative = cell killing: at the top concentration
Excerpt: Assay Provider: Jonathan D. Licht, MD
University of Florida College of Medicine, Gainesville, FL
Mutations in epigenetic regulators are common in relapsed pediatric acute lymphoblastic leukemia (ALL). Here, we uncovered the mechanism underlying the relapse of ALL driven by an activating mutation of the NSD2 histone methyltransferase (p.E1099K). […] Correction of this mutation restored glucocorticoid sensitivity. The transcriptional response to glucocorticoids was blocked in NSD2 mutant cells due to depressed glucocorticoid receptor (GR) levels and the failure of glucocorticoids to autoactivate GR expression. […] Pre-treatment of NSD2 p.E1099K cell lines and PDX samples with PRC2 inhibitors reversed glucocorticoid resistance in vitro and in vivo.
High-throughput drug screening of isogenic RCH-ACV cell lines was performed at the National Center for Advancing Translational Science (NCATS), National Institutes of Health as previously described (1). Briefly, isogenic RCH-ACV NSD2 p.E1099K mutant (9B) and WT cells (2C) were plated at 500 cells/well in a 1536-well plate with a 72-hour incubation with compounds prior to addition of CellTiter-Glo to assess cell viability. NCATS libraries screened include: NPC, MIPE 5.0, Kinase and NPACT. To determine compound activity in the qHTS assay, the concentration-response data for each sample was plotted and modeled by a four-parameter logistic fit yielding IC50 and efficacy (maximal response) values. The area under the curve (AUC) of the dose-response curve ensures both efficacy (magnitude of cell killing) and potency (concentration that elicits cell killing) are accounted for in the analysis of activity.
1. Tobie D Lee, Olivia W Lee, Kyle R Brimacombe, Lu Chen, Rajarshi Guha, Sabrina Lusvarghi, Bethilehem G Tebase, Carleen Klumpp-Thomas, Robert W Robey, Suresh V Ambudkar, Min Shen, Michael M Gottesman, Matthew D Hall. A High-Throughput Screen of a Library of Therapeutics Identifies Cytotoxic Substrates of P-glycoprotein. Mol Pharmacol. 2019, Nov;96(5):629-640.
% is scaled to controls: 0 for no effect and ±100 for the full control effect; potency is read from the fitted curve at half-maximal effect.

SMILES	activity change, negative = cell killing	Potency	outcome
CCN1CCCC1CNC(=O)C(O)(c1ccccc1)c1ccccc1 (stereo not given)	-6.61% (inactive)		
Cc1ccc([N+](=O)[O-])[c]2c1[O][Hg]2		0.168 µM (active)	
CCc1ccc(C2CCNCC2)cc1	-21.2% (inactive)		
COc1cc(N)c(Cl)cc1C(=O)NC1CN2CCC1CC2 (stereo not given)	4.93% (inactive)		
CCOC(=O)c1ncn2c1CN(C)C(=O)c1c(I)cccc1-2	-0.314% (inactive)		
CCO[C@H]1O[C@@H]2OC3(C)CC[C@H]4[C@H](C)CC[C@@H]([C@H]1C)[C@@]24OO3		3.35 µM (active)	
CCCCCCCCCCCC[N+](C)(C)CCOc1ccccc1		0.944 µM (active)	
CC(C)(O)C(Cl)(Cl)Cl			inactive
Cc1ccc(N=CN(C)C=Nc2ccc(C)cc2C)c(C)c1	8.39% (inactive)		
COP(=O)(OC)OC=C(Cl)Cl			inactive
C#C[C@]1(O)CC[C@H]2[C@@H]3CCC4=CC(=O)CCC4=C3C=C[C@@]21CC	-2.68% (inactive)		
CN(C)C(=O)Oc1cc(OC(=O)N(C)C)cc(C(O)CNC(C)(C)C)c1 (stereo not given)	-6.4% (inactive)		
CC1=C2[C@H]3OC(=O)[C@@H](C)[C@@H]3CC[C@@]2(C)C=CC1=O	-22.4% (inactive)		
CN1C[C@@H](NS(=O)(=O)N(C)C)C[C@@H]2c3cccc4c3c(cn4C)C[C@H]21	-8.88% (inactive)		
CCOC(=O)c1cncn1C(C)c1ccccc1 (stereo not given)		inactive	
COc1ccc2c3c1O[C@H]1[C@@H](O)C=C[C@H]4[C@@H](C2)N(C)CC[C@@]341		6.72 µM (active)	
CC[n+]1c(-c2ccccc2)c2cc(N)ccc2c2ccc(N)cc21		2.66 µM (active)	
CC[C@H](O)C(C[C@H](C)N(C)C)(c1ccccc1)c1ccccc1	-7% [at 91.9 µM] (inactive)		
C[C@]12Cc3nonc3C[C@@H]1CC[C@@H]1[C@@H]2CC[C@@]2(C)[C@H]1CC[C@]2(C)O		21.1 µM (active)	
C=CC[C@]1(O)CC[C@H]2[C@@H]3CCC4=CC(=O)CCC4=C3C=C[C@@]21C		23.7 µM (active)	

SMILES	activity change, negative = cell killing	Potency	outcome
CC(C)C(Br)C(=O)NC(N)=O (stereo not given)	3.13% (inactive)		
NC(=O)OCCCc1ccccc1			inactive
CC(C)[N+](C)(CCC(C(N)=O)(c1ccccc1)c1ccccc1)C(C)C			inactive
CC(=O)OC1(c2ccccc2)CCN(CCc2ccccc2)CC1	-1.84% [at 91.9 µM] (inactive)		
O=C1CN2CCOC2(c2ccccc2Cl)c2cc(Cl)ccc2N1 (stereo not given)	-21.7% (inactive)		
CC(Cc1ccc2c(c1)OCO2)NO (stereo not given)	-24.9% [at 91.9 µM] (inactive)		
ClCc1cccc(Cl)c1			inactive
C[C@H](CN1CCOCC1)C(C(=O)N1CCCC1)(c1ccccc1)c1ccccc1	-3.96% [at 155 µM] (inactive)		
CCC(=O)OC1(c2ccccc2)CCN(C)CC1	-13.2% [at 91.9 µM] (inactive)		
CN1C(=O)[C@@H](NC(=O)c2cc3ccccc3[nH]2)N=C(c2ccccc2)c2ccccc21	-11.1% (inactive)		
C[N+](C)(C)CCOC(=O)C(O)(c1ccccc1)c1ccccc1	-10.1% (inactive)		
CCC1(c2cccc(O)c2)CCCCN(C)C1 (stereo not given)	-18.4% (inactive)		
C[C@@H]1C[C@@H]([C@H](O)CC2CC(=O)NC(=O)C2)C(=O)[C@@H](C)C1		188 nM (active) and 296 nM (active)	
O=C(O)CCCCCCNC1c2ccccc2CCc2ccccc21			inactive
CN(C)CCc1c[nH]c2ccc(O)cc12	-21.2% [at 91.9 µM] (inactive)		
ClC1=C(Cl)C2(Cl)C(CBr)CC1(Cl)C2(Cl)Cl (stereo not given)	7.23% (inactive)		
NC(=O)CN1CCCC1=O	5.1% (inactive)		
C=CCN1CC[C@]23CCCC[C@H]2[C@H]1Cc1ccc(O)cc13	-14.2% (inactive)		
C[C@]12CC[C@H](O)CC1=CC[C@@H]1[C@@H]2CC[C@]2(C)C(=O)CC[C@@H]12	-18.4% (inactive)		
CCN(Cc1ccc(Cl)nc1)/C(=C/[N+](=O)[O-])NC	7.8% (inactive)		
